{"source": "PubChem BioAssay (Tox21)", "note": "Inconclusive results are not listed. A call without a number means that no potency is given here. Calls of active or inactive are those of the source. Calls come from the whole dose curve; as a rule, active = well fitted cell-killing curve with a large enough effect in the repeat runs; inconclusive = weak or mixed curves, or effect the other way; inactive = no such curve, though single readings can be large or run the other way. Potency is the fitted concentration of half-maximal effect.", "data": [{"test": "qHTS assay to identify small molecule antagonists of the glucocorticoid receptor (GR) signaling pathway - cell viability counter screen (AID 720693); note: nearly all actives have a fitted effect of over 55% in size", "conditions": "GR-bla HeLa viability, CellTiter-Glo luminescence, 18 h, with 5 nM dexamethasone present; series mostly up to 58.5 µM", "values": [{"smiles": "CCCCOC(=O)C(C)CC", "note": "(stereo not drawn)", "Potency": "inactive"}, {"smiles": "CC(C)c1cccc(C(C)C)c1N1C(=O)c2ccc(O)cc2C1=O", "Potency": "43.6 µM (active)"}, {"smiles": "CCCN(CCc1cccs1)[C@H]1CCc2c(O)cccc2C1", "Potency": "inactive"}, {"smiles": "CCCSS/C(CCO)=C(\\C)N(C=O)Cc1cnc(C)nc1N", "Potency": "inactive"}, {"smiles": "S=P(N1CC1)(N1CC1)N1CC1", "Potency": "inactive"}, {"smiles": "Clc1ccc(C(c2ccccc2Cl)C(Cl)Cl)cc1", "note": "(stereo not drawn)", "Potency": "inactive"}, {"smiles": "CCC(C)(C)c1cc(O)c(C(C)(C)CC)cc1O", "Potency": "inactive"}, {"smiles": "CCCCCCCCCCCCCCNCCO", "Potency": "inactive"}, {"smiles": "CCCCCCCCCC(=O)N(C)C", "Potency": "inactive"}, {"smiles": "CCc1cccc(C)c1", "Potency": "inactive"}, {"smiles": "C[C@@H]1CC[C@H]2C(C)(C)[C@H]3C[C@@]12CC[C@@]3(C)O", "Potency": "inactive"}, {"smiles": "Cc1cn[nH]c1", "Potency": "inactive"}, {"smiles": "CC=O", "Potency": "25.7 µM (active)"}, {"smiles": "Cn1cnc2ncnc(N)c21", "Potency": "inactive"}, {"smiles": "Clc1ccc(C(Cn2ccnc2)OCc2c(Cl)cccc2Cl)c(Cl)c1", "note": "(stereo not drawn)", "Potency": "inactive"}, {"smiles": "Clc1ccccc1CN1CCc2sccc2C1", "Potency": "inactive"}, {"smiles": "CSc1ccc2c(c1)N(CCC1CCCCN1C)c1ccccc1S2", "note": "(stereo not drawn)", "Potency": "54.7 µM (active)"}, {"smiles": "CCN=C1C=CC(=C(c2ccc(N(CC)CC)cc2)c2ccc(N(CC)CC)cc2)c2ccccc21", "Potency": "24.4 µM (active)"}]}]}
